An excerpt weighted towards active compounds, which were near 6.9% of everything screened.
Beta apoptosis: beta cell apoptosis inhibition. INS-1E cytokine-induced death, ATP luminescence, 48 h; percent of positive-control rescue, neutral wells zero. protection from apoptosis, % (test concentration not listed). 300,000 tested, 0.8% active;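 active = Every replicate reaches about 75%, or at least half do and their mean reaches it too, limit read from the data; inconclusive = At least half of replicates reach the limit but their mean does not; inactive = Under half of replicates reach the limit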;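 note: 0% = cytokine-treated negative control wells and 100% = positive control rescue; higher means more ATP so stronger rescue from cytokine killing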
Mdm2-MdmX inh: human Mdm2/MdmX binding inhibition; O15151+Q00987; inhibition, % at 8 µM; 330,000 tested, 3% active; SaOS-2 split-luciferase Mdm2/MdmX complementation, luminescence;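 active = inhibition of at least 50% at 8 µM in the primary screen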
SKKanGAS inh: blocks kanamycin growth of S. pyogenes SKKanGAS strain; inhibition, % at 7.5 µM; BacTiter-Glo, 6 h; 300,000 tested, 1.3% active;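 active = mean replicate score, as percent of positive control median, at least 50; inconclusive = mean below 50 but one replicate at or above 50; inactive = mean and every replicate below 50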;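 note: strain carries kanamycin resistance gene driven by streptokinase promoter and grows in 40 µg/ml kanamycin; loss of luminescence reflects streptokinase promoter inhibition or plain growth inhibition; 0% = median of DMSO wells and 100% = positive control at its reference dose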
GRIN3A LBD mod: NR3A (human) ligand-binding domain modulation | Tm shift relative to glycine control, % at 25 µM | AID 1259313 | 340,000 tested, 2.5% active | NR3A LBD differential scanning fluorimetry, Tm shift; 0% = protein alone, 100% = glycine-bound protein;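 active = melting temperature shift of at least 10% of the positive control shift, at one fixed dose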
MPTP block: inhibitors of mitochondrial permeability transition pore. isolated mouse mitochondria, Ca2+ swelling absorbance, 30 min. inhibition, % at 10 µM. 360,000 tested, 1.4% active;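 active = inhibition of 50% or more, scaled per plate between neutral and stimulator controls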;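 note: 0% = DMSO wells given calcium and 100% = 1 mM EGTA wells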
CSC inhib: blocks cancer stem cells. cancer stem cell-like cells viability, luminescence. inhibition, % at 7.5 µM. 300,000 tested, 1.1% active. AID 2717; in the data active = inhibition above about 75%; inconclusive = no clear call, values can overlap the other calls; tested in HMLE shEcad cells
Mdm2-MdmX conf: confirmation of human Mdm2/MdmX interaction inhibitors. shares compounds with Mdm2-MdmX inh. Mdm2-MdmX binding, luminescent assay. inhibition, % at 8 µM. 10,000 tested, 55% active. AID 489028; in the data active = inhibition above about 40%
Full FLuc ctr: counter-screen for Mdm2/MdmX inhibitors: full-length luciferase. 6,200 tested, 77% active. inhibition, % at 8 µM. shares compounds with Mdm2-MdmX inh. AID 504607. SaOS-2 full-length luciferase counterscreen, luminescence;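 active = mean inhibition at 8 µM reaching about 37%, which flags the compound as non-specific, limit read from the data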;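 note: p53-null SaOS-2 cells with luciferase driven by a doxycycline-inducible promoter; compound on cells about two nights before reading with doxycycline added after day one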
The depositor's hits bear a star; ? = inconclusive; . = no result given.

SMILES | Beta apoptosis | Mdm2-MdmX inh | SKKanGAS inh | GRIN3A LBD mod | MPTP block | CSC inhib | Mdm2-MdmX conf | Full FLuc ctr
CCCOc1ccc(C(=O)Nc2nc(C)c(Cc3ccc4c(c3)OCO4)s2)cc1 | 33 | 48 | -2 | -2 | -3 | 49 | . | .
Fc1ccccc1-c1nc(NC2CCCC2)c2ccccc2n1 | 10 | 42 | 7 | -2 | 0 | 15 | . | .
Cc1cc(NC(=O)CCC(=O)N(c2ccc(F)cc2)C(C(=O)NC2CCCC2)c2cccnc2)no1 (stereo not given) | -3 | -4 | -1 | -2 | -2 | . | . | .
CC(C)(C)c1ccc(/C=C(\c2nc3ccccc3[nH]2)S(=O)(=O)c2ccccc2)cc1 | 108* | 93* | 11 | 1 | 13 | 125* | 100* | 51*
O=C(Nc1ccc2c(c1)CCCN2C(=O)c1ccco1)c1cc([N+](=O)[O-])ccc1Cl | 6 | 82* | 2 | 3 | 0 | -17 | 82* | 68*
CCOc1ccc(CN(C)C(=O)CCNC(=O)c2ccco2)cc1 | -7 | 1 | . | 0 | -2 | -5 | . | .
CCCCOc1ccc(-c2c(C#N)c(N)nc(SCC(N)=O)c2C#N)cc1 | -1 | 55* | 90* | 17* | 2 | 34 | 20 | .
Cc1cc(C(=O)COC(=O)c2cccnc2Cl)c(C)n1CC1CCCO1 (stereo not given) | 8 | 79* | 10 | 0 | 2 | -15 | 82* | 97*
COc1ccc(/C=N/Nc2cc(C)nc3ccccc23)cc1 | 50 | 98* | 2 | -14 | 12 | 32 | 57* | 46*
COc1ccccc1C(=O)NC(=O)COC(=O)C1CC1C (stereo not given) | . | -11 | -5 | -2 | -1 | 9 | . | .
CCOc1ccccc1NC(=O)CCNS(=O)(=O)c1cccc2nonc12 | -3 | -17 | 2 | 2 | -2 | 3 | . | .
C=CCN([C@@H](CC(C)C)C(=O)OC)S(=O)(=O)N(CC=C)[C@@H](CC(C)C)C(=O)OC | 14 | -12 | . | 1 | 3 | 22 | . | .
C#CC[N+](C)(C)CCCCCCCC | 0 | 23 | -6 | -2 | 2 | 10 | . | .
Cn1c2c(c(=O)n1-c1ccccc1)CSCC2 | . | 0 | -1 | 0 | 1 | -3 | . | .
O=C(c1cccs1)N1CCN(S(=O)(=O)c2cccc(Cl)c2Cl)CC1 | . | 27 | . | -1 | 0 | . | . | .
Cc1ccnc(NC(=O)Cc2ccc(-c3ccccc3)cc2)c1 | 71 | 91* | 33 | -5 | 0 | -1 | 94* | 145*
NC(=O)c1ccccc1NS(=O)(=O)c1cccs1 | -3 | 13 | 1 | 1 | -4 | -11 | . | .
CCOC(=O)Cn1c(-c2ccc(OC)cc2)c(-c2ccc(OC)cc2)nnc1=O | -5 | 4 | -1 | 1 | 0 | -11 | . | .
NS(=O)(=O)c1ccc2nc(NC(=O)c3ccc4c(c3)OCCO4)sc2c1 | -8 | 76* | -2 | -2 | 0 | 1 | 24 | .
O=C1CC(/C=C/c2ccccn2)=Nc2ccccc2N1 | -13 | 20 | 1 | -3 | 0 | 5 | . | .
O=c1c2ccccc2nc(/C=C/c2cc(Br)ccc2O)n1CCCO | -13 | 89* | 16 | 6 | 0 | 52 | 74* | 27
CCOC(=O)/C(C#N)=C/c1cc(C)n(-c2ccccc2)c1C | -5 | 52* | -9 | 2 | 1 | -10 | 66* | 170*
CCOC(=O)c1c(C)[nH]c(C(=O)OCC(=O)Nc2sccc2C(N)=O)c1C | 48 | 56* | 26 | 29* | -1 | 43 | 59* | 66*
Cc1cc(OCC(=O)NCCN2CCOCC2)c2c(C)c(C)c(=O)oc2c1 | 1 | 12 | 9 | 0 | -2 | -9 | . | .
N/C(=N\OC(=O)c1ccc([N+](=O)[O-])cc1Cl)c1ccccn1 | 12 | 54* | 2 | -4 | 2 | 6 | 37 | .

High-throughput results from PubChem.
